Bioassay records (PubChem BioAssay)
Shown is part of a subset that was picked to be rich in hits.
Giardia FBPA inh: blocks Giardia fructose-bisphosphate aldolase activity; A8B2U2; purified Giardia FBPA; Potency, µM (top dose mostly 59.6 µM), usual class: inhibitors; 290,000 compounds, 0.71% hits; AID 2451; further: nearly all actives have a fitted effect of over 55% in size
Target sequence (A8B2U2 whole entry, looked up): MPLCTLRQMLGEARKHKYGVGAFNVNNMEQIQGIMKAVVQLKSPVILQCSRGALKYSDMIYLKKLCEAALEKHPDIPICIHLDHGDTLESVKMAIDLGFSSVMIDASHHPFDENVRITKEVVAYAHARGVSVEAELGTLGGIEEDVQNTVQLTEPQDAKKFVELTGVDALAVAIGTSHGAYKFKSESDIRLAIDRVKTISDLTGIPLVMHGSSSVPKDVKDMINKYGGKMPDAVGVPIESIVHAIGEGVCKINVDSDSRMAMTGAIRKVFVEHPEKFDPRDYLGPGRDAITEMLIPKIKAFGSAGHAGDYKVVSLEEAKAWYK
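40 nM FBPA preincubated 10 min at RT with compound (up to 57.5 uM final), then substrate plus GAPDH/TPI/NAD/arsenate coupling and diaphorase/resazurin added. Fluorescence read after 20 min at RT, 525/598 nm.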
LmPK inhibitor: blocks Leishmania mexicana pyruvate kinase activity; purified LmPK, Kinase-Glo ATP luminescence, 1 h; AID 1721; Q27686; 290,000 compounds, 0.37% hits; Potency, µM (top dose mostly 57.5 µM), hits mostly inhibitors
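Purified LmPK (0.1 nM) with 0.5 mM PEP and 0.1 mM ADP in imidazole buffer pH 7.2 with MgCl2/KCl, 1 h at room temperature. ATP formed was read by luciferase luminescence and normalized to no-enzyme and uninhibited controls.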
TbPYK inhibitor: blocks Trypanosoma brucei pyruvate kinase; Q57TT1; TbPYK enzyme, Kinase-Glo Plus ATP luminescence, 45 min; Potency, µM (titrated, usually from 76.8 µM), usual class: inhibitors; 410,000 compounds, 0.12% hits; AID 624173; further: nearly all actives have a fitted effect of over 50% in size
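T. brucei PYK with substrate was exposed to pin-transferred compounds across a concentration series, then started with 130 uM ADP (final). After 45 min at room temperature, Kinase-Glo Plus luminescence was read, normalized and curve-fitted.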
Shiga toxin inh: blocks Shiga toxin action in Vero cells; Vero cells, Shiga toxin protein synthesis inhibition reporter; inhibition, % at 38.7 µM; 290,000 compounds, 9.2% hits; in the data active means inhibition mostly above about 28%, no sharp cut-off; inactive means mostly below about 43%
RE007 growth inh: less growth of the S. pombe RE007 Vpr strain. S. pombe RE007 Vpr strain, BacTiter-Glo ATP luminescence, 24 h. Potency, µM (series often up to 92.2 µM), most hits filed as inhibitors. 360,000 compounds, 0.21% hits; active means well fitted falling curve with a large enough effect; inconclusive means small, poorly fitted or top-dose-only effect; inactive means no such curve, though single readings can be large or run the other way; further: nearly all actives have a fitted effect of over 50% in size
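Fission yeast RE007 carrying one integrated HIV-1 vpr copy, seeded at OD 0.01 in PMG+AL medium with 23 nL pinned compound. Grown 24 h at 30 degrees; viability read by BacTiter-Glo luminescence after 5 min.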
Cycloheximide cs: affects cycloheximide protein synthesis inhibition readout, counter-screen; AID 2314; max response, %; cell reporter, cycloheximide protein synthesis inhibition counterscreen; 300,000 compounds, 12% hits; in the data active means max response mostly above about 13%, no sharp cut-off; inactive means mostly below about 14%; further: read at 38.3 µM for the half of the compounds with a filed dose
Large screens that a line does not name were inactive. Unless noted, the call rests on the fitted dose curve; in most records, active means well fitted curve in the direction sought with a large enough effect; inconclusive means small, poorly fitted or top-dose-only effect, or another doubt; inactive means no such curve, though single readings can be large; an effect the other way counts as inactive or inconclusive.

CCOc1ccc(N/C=C/C(=O)c2ccc(C)cc2)c([N+](=O)[O-])c1	Shiga toxin inh 64, Cycloheximide cs 42
Cc1cccc(NC(=O)CCS(=O)(=O)c2cc(Br)cc3c2N(C(=O)C2CC2)CC3)c1	none (no result: Giardia FBPA inh, LmPK inhibitor, Shiga toxin inh, RE007 growth inh, Cycloheximide cs)
CCOC(=O)/C=C/C(=O)OCC(=O)NCc1ccccc1	Cycloheximide cs 15.7
CCOC(=O)c1ccc(NC(=O)CSc2nnc(CNc3ccc(C)cc3)n2C)cc1	none
COc1ccc(OC)c(CNc2ccc3c(c2)nc(C)n3C)c1	Cycloheximide cs 9.4
COc1ccc(-c2nnc(N(C)C(=O)c3ccco3)s2)cc1OC	none
CC(C)CCNC(=O)Nc1ccc2c(c1)N(Cc1ccccc1)C(=O)c1ccccc1S2	none (no result: Giardia FBPA inh, LmPK inhibitor, Shiga toxin inh, RE007 growth inh, Cycloheximide cs)
CC(/C=N/Nc1nc(C)cc(C)n1)=C\c1ccc(C(C)C)cc1	Shiga toxin inh 59, Cycloheximide cs 35
CCc1nnc(NC(=O)CN2CCN(C(=O)c3ccccc3)CC2)s1	none
Cc1ccc(CNc2nc(-c3ccco3)nn2C(=O)c2ccccc2[N+](=O)[O-])cc1	none (no result: Giardia FBPA inh, LmPK inhibitor, Shiga toxin inh, RE007 growth inh, Cycloheximide cs)
CCc1ccccc1NC(=O)C(=O)NCC(c1cccnc1)N1CCc2ccccc21 (configuration not stated)	none (no result: Giardia FBPA inh, LmPK inhibitor, Shiga toxin inh, RE007 growth inh, Cycloheximide cs)
CC(C)C(=O)Nc1nnc(NC(=S)Nc2ccccc2)s1	Shiga toxin inh 68, Cycloheximide cs 34
CCCCC(CC)CNC(=O)CCCCCn1c(=O)[nH]c2ccsc2c1=O (configuration not stated)	none (no result: Giardia FBPA inh, LmPK inhibitor, Shiga toxin inh, RE007 growth inh, Cycloheximide cs)
Cn1c(=O)n(Cc2ccccc2Cl)c(=O)c2c1[nH]c(=S)n2C	TbPYK inhibitor 7.94µM
Cc1cccc(Nc2nc(N)nc(-c3oc4ccccc4c3C)n2)c1	Shiga toxin inh 89, Cycloheximide cs 53
CCN(CC(=O)Nc1cccc(OC)c1)CC(=O)Nc1cccc2ccccc12	none (no result: Giardia FBPA inh, LmPK inhibitor, Shiga toxin inh, Cycloheximide cs)
N#CCc1nc(-c2cc3ccccc3oc2=O)cs1	Shiga toxin inh 51, Cycloheximide cs 41
c1ccc2nc(-c3ccc(-n4ccnc4)cc3)ccc2c1	Shiga toxin inh 61, Cycloheximide cs 35
COc1cccc(Nc2nc(N)nc(-c3oc4ccccc4c3C)n2)c1	Shiga toxin inh 79, Cycloheximide cs 42
CCOC(=O)c1ccc(NC(=O)CC2Nc3ccccc3NC2=O)cc1 (configuration not stated)	none (no result: Giardia FBPA inh, LmPK inhibitor, Shiga toxin inh, RE007 growth inh, Cycloheximide cs)
CCOc1ncccc1C(=O)Nc1ccc2c(C)cc(=O)oc2c1	none
CCN(CC)CCCNC(=O)c1nn(C)c2c1CSc1ccccc1-2	none (no result: Giardia FBPA inh, LmPK inhibitor, Shiga toxin inh, RE007 growth inh, Cycloheximide cs)
COc1ccc(C2=NOC(C(=O)NCc3cccs3)C2)cc1 (configuration not stated)	Cycloheximide cs 18
O=C(CSc1ncc(-c2ccccc2)[nH]1)Nc1ccccc1	none
Cc1ccc(NC(=O)CN2C(=O)c3cccnc3Sc3ccccc32)cc1C	none (no result: Giardia FBPA inh, LmPK inhibitor, Shiga toxin inh, RE007 growth inh, Cycloheximide cs)
CCCCOc1ccc(C(=O)NC)cc1	none
CC(C)Oc1ccc(/C(O)=C2/C(=O)C(=O)N(CCN(C)C)C2c2ccco2)cc1 (configuration not stated)	Shiga toxin inh 134, Cycloheximide cs 39
O=C(Nc1ccc(S(=O)(=O)NCCc2ccccc2)cc1)c1ccc(Br)o1	none
OC(C#CCN1CCOCC1)c1cccs1 (configuration not stated)	Cycloheximide cs 37
CCOC(=O)c1ccc(N/C=C/C(=O)C(C)(C)C)cc1	Shiga toxin inh 90, Cycloheximide cs 50
O=C(Nc1cccnc1)c1cc(-c2ccc3c(c2)OCO3)on1	LmPK inhibitor inconclusive, Shiga toxin inh 89, Cycloheximide cs 30
O=C(CSc1ncc(-c2ccccc2)[nH]1)Nc1ccccc1F	Shiga toxin inh 72, Cycloheximide cs 40
CC(C)(C)C(=O)Nc1ccccc1N1CCN(C(=O)c2ccc(Cl)cc2)CC1	none
CC(C)N(C(C)C)S(=O)(=O)c1ccc(Cl)nc1	none
CC(=O)c1cc(-c2ccc(F)cc2)n(CC(=O)NC2CCC(C)CC2)c1C (configuration not stated)	none (no result: Giardia FBPA inh, LmPK inhibitor, Shiga toxin inh, RE007 growth inh, Cycloheximide cs)
CCC(=O)Nc1cccc(-c2cn3ccccc3n2)c1	Shiga toxin inh 45, Cycloheximide cs 18
Cc1ccccc1NC(=O)C1CCC(CNS(=O)(=O)c2ccc3c(c2)C(C)(C)C(=O)N3C)CC1 (configuration not stated)	none (no result: Giardia FBPA inh, LmPK inhibitor, Shiga toxin inh, RE007 growth inh, Cycloheximide cs)
CCOC(=O)c1ccc2ncc(C(=O)OCC)c(NCCCN3CCOCC3)c2c1	none
CCOc1ccc(NC(=O)C(=O)NCC(c2cccnc2)N2CCc3ccccc32)cc1 (configuration not stated)	none (no result: Giardia FBPA inh, LmPK inhibitor, Shiga toxin inh, RE007 growth inh, Cycloheximide cs)
CCOC(=O)c1cnc(SSc2ncc(C(=O)OCC)c(N)n2)nc1N	TbPYK inhibitor inconclusive (no result: Shiga toxin inh)
CCc1ccccc1NC(=O)Cn1c(=O)ccc2cc(S(=O)(=O)N3CCCC3)ccc21	none (no result: Giardia FBPA inh, LmPK inhibitor, Shiga toxin inh, RE007 growth inh, Cycloheximide cs)
